Several values for one entry are separate records, joined by “and”; a condition that tells them apart may be missing. Identical values can stand only once. Results filed as inconclusive are left out. Some structures have more than one record in an assay (separate samples or runs), and their calls can disagree. Activity calls are given as the source filed them. Calls follow the shape of the dose curve; as a rule, active = well fitted curve in the direction sought with a large enough effect; inconclusive = small, poorly fitted or top-dose-only effect, or another doubt; inactive = no such curve, though single readings can be large; an effect the other way counts as inactive or inconclusive.
Legend:
W2 = test: qHTS profiling for inhibitors of Plasmodium falciparum proliferation (AID 504749);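 also: 0% = DMSO vehicle and full inhibition = artemisinin control; nearly all actives have a fitted effect of over 60% in size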; conditions: P. falciparum in erythrocytes, SYBR Green DNA, 72 h; series mostly up to 28.7 µM
How it was run: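 P. falciparum-infected erythrocytes (0.3% parasitemia, 2.5% hematocrit final) were exposed to compounds for 72 h at 37 C in 5% CO2, then lysed with SYBR Green buffer overnight at room temperature; parasite DNA fluorescence was normalized to artemisinin and DMSO controls.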

CRL-7250 [1] = test: Cytotoxic Profiling of Annotated Libraries Using Quantitative High-Throughput Screening (AID 1296008); conditions: Five cell lines viability, CellTiter-Glo ATP luminescence, 48-72 h; max response: hits give low values; also: nearly all actives have a fitted effect of over 60% in size; also: potency is read from the fitted curve at half-maximal effect; as to max response: % is scaled to controls: 0 for no effect and ±100 for the full control effect
How it was run: (§1)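 Compounds were pin-transferred onto cells and incubated 48 or 72 hr at 37 degree Celsius, 95% humidity. CellTiter-Glo was added, plates sat 10 min at room temperature, then ATP-coupled luminescence was imaged as the viability read-out.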

HEK293 = test: as above; conditions: Five cell lines viability, CellTiter-Glo ATP luminescence, 48-72 h; max response: hits give low values
How it was run: as §1

HaCat [2] = test: as above; conditions: Five cell lines viability, CellTiter-Glo ATP luminescence, 48-72 h; max response: hits give low values
How it was run: as §1

KB-3-1 = test: as above; conditions: Five cell lines viability, CellTiter-Glo ATP luminescence, 48-72 h; max response: hits give low values
How it was run: as §1

NIH3T3 [3] = test: as above; conditions: Five cell lines viability, CellTiter-Glo ATP luminescence, 48-72 h; max response: hits give low values
How it was run: as §1

CRL-7250 [4] = test: qHTS assay to identify novel small-molecules to repurpose for Merkel cell carcinoma treatment (AID 1296009); conditions: MCC and control cell lines, CellTiter-Glo viability, 72 h; at 44.8 µM (top of the series) unless noted; also: nearly all actives have a fitted effect of over 60% in size; also: potency is read from the fitted curve at half-maximal effect
How it was run: (§2)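 Cells exposed to NPC (8-point) and MIPE (11-point) compound dilutions for 72 hr at 37 degree celsius; viability read by CellTiter-Glo luminescence, normalized to no-cell and DMSO in-plate controls.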

MCC-13 = test: as above; conditions: MCC and control cell lines, CellTiter-Glo viability, 72 h; series mostly up to 46 µM
How it was run: as §2

MCC-26 = test: as above; conditions: MCC and control cell lines, CellTiter-Glo viability, 72 h; series mostly up to 46 µM
How it was run: as §2

MKL-1 = test: as above; conditions: MCC and control cell lines, CellTiter-Glo viability, 72 h; series mostly up to 46 µM
How it was run: as §2

MKL-2 = test: as above; conditions: MCC and control cell lines, CellTiter-Glo viability, 72 h; series mostly up to 46 µM
How it was run: as §2

NIH3T3 [5] = test: as above; conditions: MCC and control cell lines, CellTiter-Glo viability, 72 h; at 44.8 µM (top of the series) unless noted
How it was run: as §2

UISO = test: as above; conditions: MCC and control cell lines, CellTiter-Glo viability, 72 h; series mostly up to 46 µM
How it was run: as §2

WaGa = test: as above; conditions: MCC and control cell lines, CellTiter-Glo viability, 72 h; series mostly up to 46 µM
How it was run: as §2

C33A = test: Primary qHTS to identify gynecologic anti-cancer compounds using libraries of approved drugs and bioactive compounds (AID 1345084); conditions: Gynecologic cancer cell panel viability, ATPlite luminescence, 48 h; series mostly up to 57.5 µM; also: nearly all actives have a fitted effect of over 55% in size; also: potency is read from the fitted curve at half-maximal effect
How it was run: (§3)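 Cells, 1,000 per well, plated 16 h, then exposed 48 h at 37 C to compounds. Viability by ATPlite luminescence after 15 min at room temperature.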

CAOV3 = test: as above; conditions: Gynecologic cancer cell panel viability, ATPlite luminescence, 48 h; series mostly up to 57.5 µM
How it was run: as §3

CASKI = test: as above; conditions: Gynecologic cancer cell panel viability, ATPlite luminescence, 48 h; series mostly up to 57.5 µM
How it was run: as §3

Es-2 = test: as above; conditions: Gynecologic cancer cell panel viability, ATPlite luminescence, 48 h; series mostly up to 57.5 µM
How it was run: as §3

HACAT [6] = test: qHTS assay to identify novel small-molecules to repurpose for Merkel cell carcinoma treatment (AID 1296009); conditions: MCC and control cell lines, CellTiter-Glo viability, 72 h; at 44.8 µM (top of the series) unless noted; also: nearly all actives have a fitted effect of over 60% in size; also: potency is read from the fitted curve at half-maximal effect
How it was run: as §2

HEK293T = test: as above; conditions: MCC and control cell lines, CellTiter-Glo viability, 72 h; at 44.8 µM (top of the series) unless noted
How it was run: as §2

Cc1cc(O)ccc1Cl
inactive: Potency (W2) | outcome (CRL-7250 [1]) | max response (HEK293) 0.405% | max response (HaCat [2]) 2.83% | max response (KB-3-1) -3.49% | outcome (NIH3T3 [3]) | outcome (CRL-7250 [4]) | Potency (MCC-13) | Potency (MCC-26) | Potency (MKL-1) | Potency (MKL-2) | outcome (NIH3T3 [5]) | Potency (UISO) | Potency (WaGa) | Potency (C33A) | Potency (CAOV3) | Potency (CASKI) | Potency (Es-2)

CC(=O)N(C)c1cccc(-c2ccnc3c(C(=O)c4cccs4)cnn23)c1
inactive: max response (CRL-7250 [1]) -13.2% | outcome (CRL-7250 [1]) | max response (HaCat [2]) 3.39% | outcome (HaCat [2]) | max response (KB-3-1) -3.54% | outcome (KB-3-1) | max response (NIH3T3 [3]) -0.872% and 2.98% | outcome (CRL-7250 [4]) | outcome (HACAT [6]) | Potency (MCC-13) | Potency (MCC-26) | Potency (MKL-1) | Potency (MKL-2) | Potency (UISO) | Potency (WaGa) | Potency (C33A) | Potency (CAOV3) | Potency (CASKI) | Potency (Es-2)

O=C(Oc1ccc([N+](=O)[O-])cc1)N1CCN(Cc2cccc(Oc3ccccc3)c2)CC1
inactive: max response (CRL-7250 [1]) -6.9% and 1.64% | max response (HEK293) 1.27% | max response (HaCat [2]) 0.717% and -5.04% | max response (KB-3-1) -6.21% and -13.5% | max response (NIH3T3 [3]) 0.403% | outcome (NIH3T3 [3]) | Potency (MCC-13) | Potency (MCC-26) | Potency (MKL-1) | Potency (MKL-2) | outcome (NIH3T3 [5]) | Potency (UISO) | Potency (WaGa) | Potency (C33A) | Potency (CASKI) | Potency (Es-2)

O=c1[nH]c2ccccc2n1C1CCN(Cc2ccc(-c3[nH]c4cc5ncnc5cc4nc3-c3ccccc3)cc2)CC1
active: Potency (HEK293) 18.7 µM
inactive: outcome (CRL-7250 [1]) | max response (HaCat [2]) 0.8% | outcome (KB-3-1) | max response (NIH3T3 [3]) -3.31% | outcome (CRL-7250 [4]) | Potency (MCC-13) | Potency (MKL-1) | Potency (MKL-2) | Potency (UISO) | Potency (WaGa)

CN(C)[C@@H]1C(=O)C(C(N)=O)=C(O)[C@@]2(O)C(=O)C3=C(O)c4c(O)cccc4[C@@](C)(O)[C@H]3[C@H](O)[C@@H]12
inactive: max response (CRL-7250 [1]) -1.31% | outcome (HEK293) | outcome (HaCat [2]) | max response (KB-3-1) -7.87% and 0.265% and -1.24% | max response (NIH3T3 [3]) 4.97% | outcome (HACAT [6]) | outcome (HEK293T) | Potency (MCC-13) | Potency (MKL-1) | Potency (MKL-2) | Potency (UISO) | Potency (WaGa)

O=C(Oc1ccc([N+](=O)[O-])cc1)N1CCC(C(O)(c2ccc3c(c2)OCO3)c2ccc3c(c2)OCO3)CC1
inactive: max response (HEK293) -16.1% | max response (HaCat [2]) -5.43% | outcome (HaCat [2]) | max response (KB-3-1) 5.68% and 6.78% | outcome (NIH3T3 [3]) | outcome (HACAT [6]) | Potency (MCC-13) | Potency (MCC-26) | Potency (MKL-1) | Potency (MKL-2) | outcome (NIH3T3 [5]) | Potency (UISO) | Potency (WaGa) | Potency (C33A) | Potency (CAOV3) | Potency (CASKI) | Potency (Es-2)
active: Potency (CRL-7250 [1]) 13.2 µM

O=C(O)C(Cl)Cl
inactive: Potency (W2) | outcome (CRL-7250 [1]) | outcome (HEK293) | outcome (HaCat [2]) | max response (KB-3-1) -7.1% and -3.84% | max response (NIH3T3 [3]) -3.68% | outcome (CRL-7250 [4]) | outcome (HACAT [6]) | outcome (HEK293T) | Potency (MCC-13) | Potency (MCC-26) | Potency (MKL-1) | Potency (MKL-2) | Potency (UISO) | Potency (WaGa) | Potency (C33A) | Potency (CASKI) | Potency (Es-2)

Clc1ccccc1C(c1ccccc1)(c1ccccc1)n1cccn1
inactive: outcome (CRL-7250 [1]) | max response (HEK293) -5.51% | max response (HaCat [2]) -3.22% | max response (KB-3-1) 9.15% | outcome (NIH3T3 [3]) | outcome (CRL-7250 [4]) | Potency (MCC-13) | Potency (MCC-26) | Potency (MKL-1) | Potency (MKL-2) | outcome (NIH3T3 [5]) | Potency (UISO) | Potency (WaGa)

O=[N+]([O-])c1c(Cl)c(Cl)cc(Cl)c1Cl
inactive: max response (CRL-7250 [1]) -4.27% | max response (HEK293) 4.07% | outcome (HaCat [2]) | max response (KB-3-1) -18.1% | outcome (NIH3T3 [3]) | outcome (HACAT [6]) inactive [at 92 µM] | Potency (MCC-13) | Potency (MCC-26) | Potency (MKL-1) | Potency (MKL-2) | outcome (NIH3T3 [5]) inactive [at 92 µM] | Potency (UISO) | Potency (WaGa) | Potency (C33A) | Potency (CASKI) | Potency (Es-2)

O=c1[nH]c2ccc(Cl)cc2c(N[C@@H]2CN3CCC2CC3)c1-c1nc2ccccc2[nH]1
active: Potency (CRL-7250 [1]) 2.35 µM and 6.51 µM | Potency (HEK293) 0.059 µM | Potency (HaCat [2]) 16.6 µM | Potency (KB-3-1) 3.72 µM | Potency (NIH3T3 [3]) 83.3 nM and 206 nM | Potency (MCC-13) 4.18 µM | Potency (MKL-1) 0.743 µM | Potency (MKL-2) 2.64 µM | Potency (UISO) 5.9 µM | Potency (WaGa) 1.48 µM | Potency (CASKI) 10 µM | Potency (Es-2) 0.447 µM
inactive: max response (HEK293) -122% | Potency (C33A)

CC(C)(C)[C@]1(O)C[C@@H]2OC(=O)C[C@@]23C(=O)O[C@@H]2OC(=O)[C@H](O)C213 (stereo partly specified)
inactive: max response (CRL-7250 [1]) 2.16% | outcome (HEK293) | outcome (HaCat [2]) | outcome (KB-3-1) | outcome (NIH3T3 [3]) | outcome (HACAT [6]) | outcome (HEK293T) | Potency (MCC-13) | Potency (MCC-26) | Potency (MKL-1) | Potency (MKL-2) | outcome (NIH3T3 [5]) | Potency (UISO) | Potency (WaGa)

C1CCC(NC2CCCCC2)CC1
inactive: Potency (W2) | outcome (CRL-7250 [1]) | max response (HEK293) 2.36% | max response (HaCat [2]) 3.35% | max response (KB-3-1) 6.25% | max response (NIH3T3 [3]) -2.97% | outcome (CRL-7250 [4]) | Potency (MCC-13) | Potency (MCC-26) | Potency (MKL-1) | Potency (MKL-2) | Potency (UISO) | Potency (WaGa) | Potency (C33A) | Potency (CAOV3) | Potency (CASKI) | Potency (Es-2)

Reference: PubChem BioAssay (NCATS)
